# Experimental data reported in ChEMBL document CHEMBL4513216, “Probing the Open Global Health Chemical Diversity Library for Multistage-Active Starting Points for Next-Generation Antimalarials” (ACS Infect Dis, 2020).
# The whole screen tested about 69,000 compounds, of which about 8,600 (12%) showed an effect of 50% or more. The entries come from a sample that favours strong results as a whole.
# Tested on: Plasmodium berghei
# Experiment: Screen against P. berghei liver stage (PbLuc), transformed with Luciferase, at 10uM
# Type: functional, HepG2
# Settings: tested at 10 uM
row,Compound,INHIBITION [%]
1,Cc1ccc(C(C)NC(=O)N2CCNC(=O)CC2)cc1F (stereo not given),42.3
2,CCS(=O)(=O)N1C[C@@H](O)[C@H](Oc2cccc(F)c2)C1,-18.8
3,COc1cccc(CCC2CCCN(C(=O)c3cnccn3)C2)c1 (stereo not given),81.1
4,CCc1cnc(N)nc1N1CCCC2(CCOCC2)C1,-3.77
5,CS(=O)(=O)N1CCC(Oc2ccc(C(=O)NC3CCCC3)cc2Cl)CC1,-14.5
6,Cc1ccc(O)c(C(=O)N2CCCC2CC(=O)c2cnn(C)c2)c1 (stereo not given),50.2
7,Cn1cnc2c1C(COCc1cccnc1)N(Cc1nccs1)CC2 (stereo not given),20.1
8,Cc1ccc(OCCC(=O)N2CCC(c3nncn3C)CC2)c(C)c1,-17
9,CO[C@H]1CNC[C@@H]1NC(=O)CCc1nc(-c2ccccc2)no1,0.426
10,CCOCCn1c(=O)[nH]c2cc(C(=O)N(C)CCc3cn[nH]c3)ccc21,50.1
11,COc1ncnc2c1CCN(C(=O)NCc1cccnc1)CC2,-18.2
12,CC1c2ncc(Cn3cncn3)n2CCN1C(=O)N(C)C (stereo not given),49
13,Cc1cc(C)c(CNC(=O)NCC(O)c2ccccc2)c(=O)[nH]1 (stereo not given),15.5
14,CCOC(=O)CC(c1cccc(OC)c1OC)c1c(C)[nH][nH]c1=O (stereo not given),3.6
15,Cc1cccc(CN2CCc3c(CNC(=O)CC#N)nn(C)c3C2)n1,44.2
16,Cc1cnc(N2CCc3cc(C(=O)O)c(N(C)C)nc3CC2)nc1,31.2
17,CC(C)NC(=O)Nc1cccc2c1CCN(S(C)(=O)=O)C2,45.7
18,CC(NCc1ccsc1)c1ccc(OCc2nccn2C)cc1 (stereo not given),69.5
19,OC1CCN(c2ccc(CNc3nc4ccccc4s3)cc2F)CC1,59.4
20,O=C1COc2ccc(S(=O)(=O)NCCC3=CCCCC3)cc2N1,-13.6
21,Cc1ccc(OCC(=O)N2C[C@@H]3CN(C)CCO[C@@H]3C2)cc1,37.9
22,CN(C(=O)NCc1ccsc1)C1CCN(c2ccccc2)C1=O (stereo not given),-10.2
23,CC(C)(C)c1cnc(CN2CCCS(=O)(=O)CC2)o1,-7.94
24,CNC(=O)c1sc2ncccc2c1C1CCN(C(=O)CCOC)C1 (stereo not given),-7.525

row,Compound,INHIBITION [%]
1,OC(CN(Cc1ccccc1)Cc1ccon1)c1cccs1 (stereo not given),70.1
2,Cc1cccc(OC2CN(C(=O)C3CC(=O)N(C(C)(C)C)C3)C2)c1 (stereo not given),25.5
3,Cc1noc(C)c1CN(C)Cc1cnc(N2CCOCC2)nc1,39.4
4,CC(C)c1sc(Br)nc1C(=O)NCc1ccco1,-7.81
5,CCC(=O)N1C[C@@H](C(=O)NC)[C@H](c2ccnc(N3CCCC3)n2)C1,1.93
6,O=C(NC1CC1)[C@@H]1CCO[C@@H]2CCN(Cc3ccsc3)C[C@H]21,27.3
7,CCc1nc(C2CCCN2C(=O)c2cc3c(s2)CCC3)no1 (stereo not given),7.08
8,COc1coc(CN2CCCC3(CCC(=O)N(C4CC4)C3)C2)cc1=O (stereo not given),53.6
9,Cc1cnn(CC2CN(CC(=O)Nc3cc(C)on3)CCO2)c1 (stereo not given),16.85
10,Cn1cccc1C(=O)N1CCO[C@@H]2CN(Cc3nccs3)C[C@@H]2C1,-28.5
11,CNC(=O)CN1CC[C@H]2CN(C(=O)c3ccoc3)C[C@H]2C1,15.4
12,CCn1ncc(-c2cc(C(F)F)nc3sc(C(N)=O)c(N)c23)c1C,64.8
13,Cc1csc(CN(C)CCOc2ccccc2)n1,-4.23
14,Cc1sc(NC(=O)CN2CCCC(c3ncc[nH]3)C2)c(C)c1C (stereo not given),94.1
15,Cn1cc(CN2CCC(F)(F)C3(CCN(c4ncc(F)cn4)C3)C2)cn1 (stereo not given),12.5
16,CC(C)Oc1ncccc1CNC(=O)Nc1ccccn1,-17.6
17,O=C(C1CCS(=O)(=O)CC1)N1CCC(c2ccc(F)cc2)C1 (stereo not given),-9.51
18,CC(C#N)CSc1ccccc1NCC(=O)Nc1ccccc1 (stereo not given),26.5
19,Cc1ccc(C(=O)N(C)Cc2cc(C)on2)cn1,21.5
20,O=C(c1ccc2sccc2c1)N1CCC(C(=O)O)(n2cccn2)CC1,-16.6
21,COCCN1CC(=O)N(C(C)C)C(C)(C)C1,-1.3
22,CN(Cc1ccc(F)cc1)CC1(O)CCCN(CC(C)(C)C)C1=O (stereo not given),28.5
23,Cc1nc(-c2nnc[nH]2)sc1C(=O)N1CCCC1CC(C)(C)C (stereo not given),-10.2
24,CC(C)C(=O)Nc1cc(C(=O)NC2CC(C)(C)NC(C)(C)C2)nn1C,44.6

row,Compound,INHIBITION [%]
1,FC(F)(F)CCc1ccnc(N2CCN(CCc3ccncc3)CC2)n1,66.1
2,O=c1[nH][nH]cc1-c1ccnc(NCCc2ccc(F)cc2)n1,20.4
3,CCC(C(=O)NCC1=CCN(C)CC1)c1ccccc1 (stereo not given),8.7
4,Cc1ccc(-c2noc(C3CCN3C(=O)c3ccc(=O)[nH]n3)n2)s1 (stereo not given),4.505
5,CS(=O)(=O)NCCC1CCCCN1C(=O)NCCc1ccccc1 (stereo not given),28.3
6,Cc1ccc(C)c(CC(=O)NC2CCS(=O)(=O)CC2)c1,41.5
7,Cc1cc(NC(=O)C(C)C)n(-c2nc(C)c(C)c(=O)[nH]2)n1,93.2
8,CCn1cnnc1C1CCN(C(=O)COc2ccccc2)CC1,53
9,Cc1csc(Nc2cc(C3CN(C(C)C)C3)nc(C)n2)n1,37.8
10,CC(C)CN1CCC(NCCNc2cccnc2)CC1,52.7
11,O=C(CN1CCCC1c1cccs1)N1CCc2sccc2C1 (stereo not given),19.2
12,Cc1cccnc1C(=O)N1CCCC(Cc2cncc3ccccc23)C1 (stereo not given),-63.5
13,Cc1ccc(CNCc2ccc(-n3nc(C)cc3C)nc2)cc1,72.2
14,CC(C)NC(=O)[C@@H]1CC[C@@H]2[C@@H](CCN2Cc2ccc3ccccc3n2)O1,31.9
15,Cc1ccc(NC2(C(=O)NCCCc3c(C)n[nH]c3C)CCCC2)cc1,-40.9
16,Cc1[nH]c(=O)[nH]c(=O)c1CC(=O)N1CCCN(CC2CC2)C(C(C)C)C1 (stereo not given),-69.3
17,CC(C)OCCCN(Cc1ccncc1)Cc1cc(F)ccc1F,-16.5
18,Cc1ccc(C2COCCN2C(=O)c2ccc(C#N)cc2)o1 (stereo not given),32
19,CN1CCN(c2ccccc2CNC(=O)Cc2cccc(F)c2)CC1,30.3
20,Cc1nc2n(n1)CC(Nc1cc(C(F)(F)F)nc3ncnn13)CC2 (stereo not given),-29.2
21,Cc1nc(Nc2ccccn2)cc(C2CCCN2Cc2ncc[nH]2)n1 (stereo not given),50.1
22,CCc1c(C)sc2c1c(N)nc(=O)n2CCN(C)C,-14.2
